Values joined by “and” are separate entries in the source; they are usually repeats but may differ in a detail not shown here. Identical values can stand only once. Screen size: about 330,000 compounds; about 1,500 (0.45%) were called active. Not shown: some 6% with an inconclusive outcome. This is one part of a sample in which actives are shown more often than they occur. Calls follow the shape of the full dose curve; tested in A549 cells. A structure can be active in one record and inactive in another.
test: qHTS for Stage-Specific Inhibitors of Vaccinia Orthopoxvirus: Venus Reporter Primary qHTS; conditions: Vaccinia virus Venus reporter expression, fluorescence; series mostly up to 36.5 µM; activity change, negative = inhibition: at the top concentration; also: nearly all actives have a fitted effect of over 30% in size
% is scaled to controls: 0 for no effect and ±100 for the full control effect; potency is read from the fitted curve at half-maximal effect.

| SMILES | activity change, negative = inhibition | Potency |
| --- | --- | --- |
| COc1ccc(C(=O)c2c3ccc([N+](=O)[O-])cc3[n+]([O-])n2CCCN)cc1 | – | 10 µM (active) |
| O=S(=O)(Nc1n[nH]c(C(F)(F)F)n1)c1ccccc1 | -0.63% (inactive) | – |
| Cc1noc(C)c1COc1ccc2ccc(=O)oc2c1 | -14.6% (inactive) | – |
| c1ccc2c(c1)[I+]c1ccccc1-2 | – | inactive and 10 µM (active) |
| CCOc1cc(N2CCOCC2)c(OCC)cc1NC(=O)COc1cccc(Cl)c1 | -18.9% (inactive) | – |
| C#CCOCCOCCOCCNc1nc(N2CCN(C(=O)CCCCCCCCCCNC(=O)[C@H]([C@@H](C)CC)n3cc(CCCCN=C(N)N)nn3)CC2)nc(N2CCN(C(=O)CCCCCCCCCCNC(=O)[C@H](CO)n3cc(CCCSC)nn3)CC2)n1 | – | 15.8 µM (active) |
| Cc1ccc(-c2nc3c(Cl)cc(C(F)(F)F)cn3c2Cc2cccc(Cl)c2)cc1 | 6.36% (inactive) | – |
| O=C(Nc1ccccc1)c1ccccc1OCc1ccccc1 | -6.03% (inactive) | – |
| COC(=O)C1(C(=O)OC)C[C@H](c2ccccc2)N(Cc2ccccc2OC)[C@@H]1c1ccccc1 | -4.94% (inactive) | – |
| CCOc1ccc(CCN2C(=S)N([C@@H](CC(C)C)CN3CCC[C@@H]3CN3C(=S)NC[C@@H]3Cc3ccc(O)cc3)C[C@@H]2CC(C)C)cc1 | -12.4% (inactive) | – |
| CC(=O)/C(=N\Nc1ccc(Cl)cc1Cl)Sc1cccc2cccnc12 | – | 10 µM (active) |
| Cc1ccc(-c2nc(=N)sn2Cc2ccccc2)cc1 | -10.9% (inactive) | – |
| COc1ccc(/C=C2\SC(=S)N(CCC(=O)N3CCOCC3)C2=O)cc1OC | -26.8% (inactive) | – |
| CCc1ccc(-c2nn(-c3ccccc3C)cc2C(=O)N2CCN(C3CCS(=O)(=O)C3)CC2)cc1 (centres undefined) | -1.86% (inactive) | – |
| O=c1c2ccccc2[nH]c(=S)n1-c1cccc(Cl)c1 | -16.2% (inactive) | – |
| CC(C)C[C@H]1CN([C@@H](Cc2ccccc2)CN2CCC[C@@H]2CN2C(=O)C(=O)NC[C@@H]2Cc2ccc(O)cc2)C(=O)C(=O)N1CCc1ccccc1 | -8.63% (inactive) | – |
| CC(C)(C)NC(=O)C(CCc1ccccc1)n1c(=O)c(-c2ccccc2)nc2ccccc21 (centres undefined) | -12% (inactive) | – |
| COc1ccc(-c2nn(-c3ccccc3)cc2/C=N/Nc2ccccn2)cc1OC | – | 14.1 µM (active) |
| Cc1c(CCO)sc[n+]1CC(=O)c1ccc2ccccc2c1 | 1.96% (inactive) | – |
| Fc1ccc2[nH]c3c(N4CCN(Cc5ccc6c(c5)OCO6)CC4)ncnc3c2c1 | – | 6.31 µM (active) |
| CC1(C)OC(=O)C2=C(C[C@@H](C3CCCCC3)O[C@@H]2c2ccc(Cl)cc2)O1 | -0.804% (inactive) | – |
| CCc1nc2c(OCc3ccc(F)c(F)c3)cccn2c1N(C)C(=O)c1ccco1 | 3.62% (inactive) | – |
| COc1ccc(CC(=O)Nc2ccc(C(=O)NC(C)(C)C)cc2)cc1 | -5.09% (inactive) | – |
| CN1CCN(c2nc3c(c(=O)[nH]c(=O)n3C)n2Cc2cccc3ccccc23)CC1 | -21.5% (inactive) | – |
| COc1cccc(CNC(=O)[C@@H]2CCCN2C(=O)[C@@H]2CCCN2C(=O)c2ccccc2)c1 | 2.4% (inactive) | – |

| SMILES | activity change, negative = inhibition | Potency |
| --- | --- | --- |
| CN(O)C(=S)c1ccccc1 | – | 11.2 µM (active) |
| OCC(O)C(O)C(O)C(O)C=Nc1ccc(/C=C/c2ccnc3ccccc23)cc1 (centres undefined) | 2.54% (inactive) | – |
| CCCCn1c(N)c(N(CCOC)C(=O)c2cccc(OCc3ccccc3)c2)c(=O)[nH]c1=O | -6.07% (inactive) | – |
| C#CCOCCOCCOCCNc1nc(N2CCN(C(=O)Cn3cc(CCCCN)nn3)CC2)nc(N2CCN(C(=O)[C@H](CCCCN)n3cc(CCC(=O)O)nn3)CC2)n1 | -4.71% (inactive) | – |
| CCOC(=O)[C@]12CCCC=C1N(CCC1=CCCCC1)C(=O)[C@H](CC(=O)N1CCCCC1)C2 | -21.2% (inactive) | – |
| C/C(=N\NC(=O)Cc1ccc(Cl)cc1)c1ccccn1 | – | 6.31 µM (active) |
| COc1ccc(NS(=O)(=O)c2ccc3oc(SCC(N)=O)nc3c2)cc1 | – | 4.47 µM (active) |
| CC(C)n1cnc2c(Nc3cccc(Cl)c3)nc(N(CCO)CCCO)nc21 | – | 11.2 µM (active) |
| CCOC(=O)c1cc2cc(OC)ccc2n1C1CCN(C)CC1 | -26.8% (inactive) | – |
| O=C1Nc2ccccc2NC(c2ccc3c(c2)OCO3)=C1N(Cc1ccc(F)cc1)C(=O)c1ccco1 | 8.77% (inactive) | – |
| C#CCOCCOCCOCCNc1nc(N2CCN(C(=O)[C@H](CCCCN)n3cc(CCC(=O)O)nn3)CC2)nc(N2CCN(C(=O)[C@H](CCCCN)n3cc(CC(C)O)nn3)CC2)n1 (some centres undefined) | -7.26% (inactive) | – |
| CN(CC(=O)O)C(=O)c1ccccc1 | -1.7% (inactive) | – |
| COC(=O)[C@@]12C[C@@H](CC(=O)N3CCCCC3)C(=O)N(Cc3ccc4c(c3)OCO4)C1=CCC(C)(C)C2 | -19.4% (inactive) | – |
| COc1ccc(C(C)(O)c2nc(-c3ccc(C)c(C)c3)cs2)cc1 (centres undefined) | -24.7% (inactive) | – |
| CCN1CCC(O)(/C=C/c2ccc(C)cc2)C(C(=O)/C=C/c2ccc(C)cc2)C1 (centres undefined) | – | 17.8 µM (active) |
| Cc1cnc(CNc2nc(-c3cccnc3)nc3ccccc23)cn1 | 0% (inactive) | – |
| CC1=C(C(=O)N(C(C)C)C(C)C)CC(CC(=O)NCCCCc2ccccc2)C(=O)N1CCC1=CCCCC1 (centres undefined) | -14.9% (inactive) | – |
| O=C(NCc1cccnc1)c1cc(C2CCCN(C(=O)C3CCCCC3)C2)on1 (centres undefined) | 1.16% (inactive) | – |
| COc1cccc(/C=C2\SC(=S)N(CCCC(=O)N3CCOCC3)C2=O)c1 | – | 12.6 µM (active) |
| CCCNC(=O)C1(C)CCN(Cc2ccc(Cl)c(Cl)c2)C1 (centres undefined) | 3.72% (inactive) | – |
| CC(C)C1C(=O)N(Cc2cn(CCC3OCCO3)nn2)CCS(=O)(=O)N1Cc1ccc(-c2ccccc2C(F)(F)F)cc1 (centres undefined) | -11.9% (inactive) | – |
| CC(C)Sc1nc(N)nc2c1ncn2C1OC(CO)C(O)C1O (centres undefined) | 2.2% (inactive) | – |
| COC(=O)[C@]12CCCCC=C1N(Cc1ccco1)C(=O)[C@H](CC(=O)NCC1CCCCC1)C2 | -1.07% (inactive) | – |
| CC1(C(=O)NCC2CCOCC2)Cc2c(-c3cccc(C(N)=O)c3)ccnc2O1 (centres undefined) | -7.77% (inactive) | – |
